The values that follow come from ChEMBL document CHEMBL3988442, “University of Dundee, Small-Polar-MMV Screening Library” (2021).

The structures appear in SMILES notation. For part of these data: Entries with a potency or affinity are not part of this list.

Common to all, as to design: scale not given: direction of the effect not stated beside the values
Test [1] has as its target Protein translocase subunit SecA (Escherichia coli (strain K12)) (UniProt P10408). The test can be described thus: Assay to Identify E. coli SecA ATPase Inhibitors. In kind it is functional. The conditions noted are these: 30 µM.
Test [2] has as its target T1, Ubiquitin-activating enzyme e1, putative (Leishmania donovani (strain BPK282A1)) (UniProt E9BSI1).
T1 sequence (whole entry): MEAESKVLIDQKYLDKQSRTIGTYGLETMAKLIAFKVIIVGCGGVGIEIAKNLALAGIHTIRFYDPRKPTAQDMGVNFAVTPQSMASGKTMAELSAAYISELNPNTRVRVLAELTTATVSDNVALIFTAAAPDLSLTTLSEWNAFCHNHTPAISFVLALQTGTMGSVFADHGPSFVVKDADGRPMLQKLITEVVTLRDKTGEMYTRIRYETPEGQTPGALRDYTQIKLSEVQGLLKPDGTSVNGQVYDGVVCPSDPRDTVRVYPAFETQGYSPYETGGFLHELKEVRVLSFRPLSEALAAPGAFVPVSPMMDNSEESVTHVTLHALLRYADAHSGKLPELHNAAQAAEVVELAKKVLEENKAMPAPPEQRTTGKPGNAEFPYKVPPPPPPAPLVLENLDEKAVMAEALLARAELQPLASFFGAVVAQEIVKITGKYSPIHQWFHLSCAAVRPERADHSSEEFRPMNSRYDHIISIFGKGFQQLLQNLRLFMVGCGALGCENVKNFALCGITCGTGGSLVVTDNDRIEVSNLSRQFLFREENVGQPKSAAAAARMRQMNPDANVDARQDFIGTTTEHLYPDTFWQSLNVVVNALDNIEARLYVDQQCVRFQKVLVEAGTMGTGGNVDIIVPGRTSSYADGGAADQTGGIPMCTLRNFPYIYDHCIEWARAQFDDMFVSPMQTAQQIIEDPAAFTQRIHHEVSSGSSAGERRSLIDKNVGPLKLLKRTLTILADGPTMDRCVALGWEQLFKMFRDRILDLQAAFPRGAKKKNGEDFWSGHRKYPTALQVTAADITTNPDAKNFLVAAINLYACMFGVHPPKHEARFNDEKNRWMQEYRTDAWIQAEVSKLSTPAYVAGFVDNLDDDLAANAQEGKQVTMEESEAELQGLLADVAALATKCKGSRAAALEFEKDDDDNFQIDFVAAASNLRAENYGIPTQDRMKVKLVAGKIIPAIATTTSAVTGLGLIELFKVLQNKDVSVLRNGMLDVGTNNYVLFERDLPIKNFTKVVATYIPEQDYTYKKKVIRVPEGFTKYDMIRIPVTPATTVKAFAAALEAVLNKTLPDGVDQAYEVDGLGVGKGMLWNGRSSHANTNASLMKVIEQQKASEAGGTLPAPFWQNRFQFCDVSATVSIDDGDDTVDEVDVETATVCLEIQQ
Put plainly: Leishmania donovani Ubiquitin Activating Enzyme (LdE1). Format: functional. Particulars: 30 µM.

The target in test [3] is T2, Aspartate--tRNA(Asp/Asn) ligase (Mycobacterium tuberculosis (strain ATCC 25618 / H37Rv)) (UniProt P9WFW3). Note: in the data most compounds retested in dose-response had high values.
T2 sequence (whole entry): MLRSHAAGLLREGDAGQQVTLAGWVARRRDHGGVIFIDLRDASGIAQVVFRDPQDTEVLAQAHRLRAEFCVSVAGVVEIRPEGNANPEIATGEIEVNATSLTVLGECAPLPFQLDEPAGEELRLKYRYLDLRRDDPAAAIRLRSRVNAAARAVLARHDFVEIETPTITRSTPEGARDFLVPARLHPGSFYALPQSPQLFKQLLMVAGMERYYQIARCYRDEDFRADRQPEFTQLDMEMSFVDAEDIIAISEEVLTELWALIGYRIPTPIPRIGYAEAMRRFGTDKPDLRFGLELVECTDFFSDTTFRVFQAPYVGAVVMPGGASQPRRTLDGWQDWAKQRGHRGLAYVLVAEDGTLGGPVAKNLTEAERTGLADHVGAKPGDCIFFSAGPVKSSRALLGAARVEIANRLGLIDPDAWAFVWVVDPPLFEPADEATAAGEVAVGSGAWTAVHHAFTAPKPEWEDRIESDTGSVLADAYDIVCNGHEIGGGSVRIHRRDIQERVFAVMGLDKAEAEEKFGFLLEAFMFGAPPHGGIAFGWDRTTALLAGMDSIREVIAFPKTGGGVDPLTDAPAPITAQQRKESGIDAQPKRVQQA
Put plainly: Assay for Asp RNA synthetase-1 from Mycobacterium tuberculosis. Format: functional. Particulars: 30 µM.

In test [4] the target is Sialic acid-binding Ig-like lectin 9 (Homo sapiens) (UniProt Q9Y336). Put plainly: Hs-Siglec9 ALPHAscreen SOP 20170721. The conditions noted are these: 10 µM. For orientation: In Alpha technology, singlet oxygen from a donor bead excites a nearby acceptor bead.
Test [5] concerns Trypanosoma cruzi. Put plainly: Trypanosoma cruzi phosphomannomutase and mannose-1-phosphate guanylyltransferase assay. Particulars: 10 µM. In kind it is functional.
Test [6] addresses T3, Arginase-2, mitochondrial (Homo sapiens) (UniProt P78540).
T3 sequence (whole entry): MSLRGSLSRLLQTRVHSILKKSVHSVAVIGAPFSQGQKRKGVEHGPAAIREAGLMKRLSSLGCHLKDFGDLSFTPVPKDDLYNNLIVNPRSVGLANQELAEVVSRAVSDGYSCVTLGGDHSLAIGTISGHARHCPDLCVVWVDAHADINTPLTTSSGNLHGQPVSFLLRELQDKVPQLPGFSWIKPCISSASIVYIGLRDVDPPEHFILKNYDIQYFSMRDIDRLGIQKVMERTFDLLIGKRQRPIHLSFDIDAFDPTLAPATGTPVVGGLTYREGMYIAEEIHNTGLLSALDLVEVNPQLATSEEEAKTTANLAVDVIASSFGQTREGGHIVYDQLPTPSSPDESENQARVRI
The test can be described thus: in vitro enzyme assay to detect the production of urea directly proportional to the activity of Arginase II. Note: in the data most compounds retested in dose-response had high values. Format: functional. The conditions noted are these: 33.3 µM.

Test [7] deals with T4, Proteasome subunit beta (Trypanosoma cruzi) (UniProt O96673).
T4 sequence (whole entry): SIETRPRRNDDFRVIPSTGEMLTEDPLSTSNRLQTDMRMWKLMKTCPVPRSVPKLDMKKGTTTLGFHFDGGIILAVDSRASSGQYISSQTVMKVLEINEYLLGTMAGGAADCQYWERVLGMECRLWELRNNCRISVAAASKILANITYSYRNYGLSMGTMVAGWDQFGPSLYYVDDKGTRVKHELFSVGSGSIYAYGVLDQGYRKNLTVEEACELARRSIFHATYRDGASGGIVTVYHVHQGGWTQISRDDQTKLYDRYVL
Put plainly: Trypanosoma cruzi proteasome chymotrypsin-like activity (TcProtChymo) assay. Note: in the data most compounds retested in dose-response had high values. In kind it is functional. The conditions noted are these: 9.37 µM.

For test [8], the species on record is Homo sapiens. The test can be described thus: To identify inhibition of the IFN signalling (Jak-Stat) pathway via expression of an eGFP reporter gene under the control of an IFN-stimulated response element (ISRE) containing MxA promoter. In kind it is functional. Particulars: 30 µM. (A reporter such as luciferase makes a cellular process visible.)
Test [9] concerns the target Shiga toxin 2 (Escherichia coli O157:H7) (UniProt P09385+P09386). The test can be described thus: E. coli 0.157:H7 Shiga Toxin SOP - stx2 screening assay. Format: functional. Particulars: 30 µM.
In test [10] the target is T5, Tyrosyl-tRNA synthetase, putative (Trypanosoma cruzi (strain CL Brener)) (UniProt Q4DSP6).
T5 sequence (whole entry): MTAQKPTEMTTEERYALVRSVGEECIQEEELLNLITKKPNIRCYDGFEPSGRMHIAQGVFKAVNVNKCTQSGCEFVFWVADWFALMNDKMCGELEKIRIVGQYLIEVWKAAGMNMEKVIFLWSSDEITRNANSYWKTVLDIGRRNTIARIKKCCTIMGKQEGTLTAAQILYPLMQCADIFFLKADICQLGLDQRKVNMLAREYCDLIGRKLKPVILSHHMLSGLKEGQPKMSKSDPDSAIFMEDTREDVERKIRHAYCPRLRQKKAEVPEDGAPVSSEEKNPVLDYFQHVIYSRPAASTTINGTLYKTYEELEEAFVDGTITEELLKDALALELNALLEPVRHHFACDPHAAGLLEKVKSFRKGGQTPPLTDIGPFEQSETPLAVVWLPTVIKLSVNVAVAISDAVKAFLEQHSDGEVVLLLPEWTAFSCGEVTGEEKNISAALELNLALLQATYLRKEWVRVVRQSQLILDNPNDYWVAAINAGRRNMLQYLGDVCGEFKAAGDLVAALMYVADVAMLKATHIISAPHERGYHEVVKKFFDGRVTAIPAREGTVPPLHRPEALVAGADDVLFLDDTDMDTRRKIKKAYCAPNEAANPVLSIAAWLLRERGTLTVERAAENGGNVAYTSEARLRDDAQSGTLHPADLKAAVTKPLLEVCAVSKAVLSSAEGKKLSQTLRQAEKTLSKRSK
The test can be described thus: Trypanosoma cruzi tyrosyl tRNA synthetase (TcYRS) _High Tyrosine SOP. Note: in the data most compounds retested in dose-response had high values. In kind it is functional. Particulars: 30 µM.

Test [11] addresses T5, Tyrosyl-tRNA synthetase, putative (Trypanosoma cruzi (strain CL Brener)). Put plainly: Trypanosoma cruzi tyrosyl tRNA synthetase (TcYRS) SOP. Format: functional. The conditions noted are these: 30 µM.
Test [12] addresses Chromo domain-containing protein 1 (Saccharomyces cerevisiae (strain ATCC 204508 / S288c) (Baker's yeast)) (UniProt P32657). The test can be described thus: ScCHD-1 Enzyme Inhibition Assay. Note: in the data most compounds retested in dose-response had high values. Format: functional. The conditions noted are these: 30 µM.

Chain of Sialic acid-binding Ig-like lectin 9 (Homo sapiens) (Q9Y336 whole entry): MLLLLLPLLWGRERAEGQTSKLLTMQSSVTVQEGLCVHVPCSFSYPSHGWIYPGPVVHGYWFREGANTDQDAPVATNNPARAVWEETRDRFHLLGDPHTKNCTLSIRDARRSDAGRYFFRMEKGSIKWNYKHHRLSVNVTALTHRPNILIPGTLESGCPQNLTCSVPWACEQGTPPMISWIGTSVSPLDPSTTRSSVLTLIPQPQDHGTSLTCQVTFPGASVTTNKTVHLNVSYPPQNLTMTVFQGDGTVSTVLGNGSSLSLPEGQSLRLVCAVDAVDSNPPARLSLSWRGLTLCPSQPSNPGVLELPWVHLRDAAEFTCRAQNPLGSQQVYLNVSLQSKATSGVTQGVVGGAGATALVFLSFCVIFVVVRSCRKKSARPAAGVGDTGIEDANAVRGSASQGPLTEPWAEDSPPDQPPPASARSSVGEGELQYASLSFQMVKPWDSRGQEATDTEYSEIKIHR
Chain of Chromo domain-containing protein 1 (Saccharomyces cerevisiae (strain ATCC 204508 / S288c) (Baker's yeast)) (P32657 whole entry, the tested form may be a part): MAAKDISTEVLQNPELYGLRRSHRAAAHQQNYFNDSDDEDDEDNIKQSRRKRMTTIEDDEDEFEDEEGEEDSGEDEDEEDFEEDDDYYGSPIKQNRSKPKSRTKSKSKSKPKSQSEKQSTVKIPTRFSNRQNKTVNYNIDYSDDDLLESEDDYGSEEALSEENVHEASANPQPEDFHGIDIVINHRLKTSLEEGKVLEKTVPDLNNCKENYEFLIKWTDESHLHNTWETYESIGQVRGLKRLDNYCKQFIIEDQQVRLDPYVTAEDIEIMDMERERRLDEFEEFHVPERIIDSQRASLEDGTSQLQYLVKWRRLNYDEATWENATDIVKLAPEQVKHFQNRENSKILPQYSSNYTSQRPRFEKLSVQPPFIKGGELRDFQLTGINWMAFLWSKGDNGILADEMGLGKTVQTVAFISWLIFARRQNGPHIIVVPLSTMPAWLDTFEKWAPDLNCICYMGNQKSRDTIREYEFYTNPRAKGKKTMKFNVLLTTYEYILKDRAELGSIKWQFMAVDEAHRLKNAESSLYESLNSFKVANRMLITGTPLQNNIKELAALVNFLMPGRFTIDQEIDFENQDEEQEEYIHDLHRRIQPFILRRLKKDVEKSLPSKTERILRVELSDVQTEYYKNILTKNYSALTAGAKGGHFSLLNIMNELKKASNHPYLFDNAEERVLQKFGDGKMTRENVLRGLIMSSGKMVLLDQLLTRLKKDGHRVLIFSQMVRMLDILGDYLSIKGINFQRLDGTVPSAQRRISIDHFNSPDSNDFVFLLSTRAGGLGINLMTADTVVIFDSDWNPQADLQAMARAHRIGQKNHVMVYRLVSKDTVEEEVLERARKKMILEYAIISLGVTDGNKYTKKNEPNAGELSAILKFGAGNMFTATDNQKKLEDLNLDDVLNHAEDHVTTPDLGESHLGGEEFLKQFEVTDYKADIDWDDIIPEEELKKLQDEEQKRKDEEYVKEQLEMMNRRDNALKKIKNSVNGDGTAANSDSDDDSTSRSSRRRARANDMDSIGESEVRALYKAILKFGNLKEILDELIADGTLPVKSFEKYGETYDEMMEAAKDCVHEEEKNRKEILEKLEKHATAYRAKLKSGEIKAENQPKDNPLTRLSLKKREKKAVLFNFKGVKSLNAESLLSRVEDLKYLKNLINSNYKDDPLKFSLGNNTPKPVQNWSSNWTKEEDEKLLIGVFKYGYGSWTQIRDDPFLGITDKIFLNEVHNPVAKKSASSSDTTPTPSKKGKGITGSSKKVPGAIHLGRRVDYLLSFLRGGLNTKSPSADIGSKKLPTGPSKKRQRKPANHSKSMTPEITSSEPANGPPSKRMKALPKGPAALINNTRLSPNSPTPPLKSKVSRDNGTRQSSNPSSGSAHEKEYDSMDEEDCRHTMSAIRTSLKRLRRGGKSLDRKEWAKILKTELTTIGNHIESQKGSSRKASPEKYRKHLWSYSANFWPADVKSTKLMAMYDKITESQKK
Chain of Protein translocase subunit SecA (Escherichia coli (strain K12)) (P10408 whole entry): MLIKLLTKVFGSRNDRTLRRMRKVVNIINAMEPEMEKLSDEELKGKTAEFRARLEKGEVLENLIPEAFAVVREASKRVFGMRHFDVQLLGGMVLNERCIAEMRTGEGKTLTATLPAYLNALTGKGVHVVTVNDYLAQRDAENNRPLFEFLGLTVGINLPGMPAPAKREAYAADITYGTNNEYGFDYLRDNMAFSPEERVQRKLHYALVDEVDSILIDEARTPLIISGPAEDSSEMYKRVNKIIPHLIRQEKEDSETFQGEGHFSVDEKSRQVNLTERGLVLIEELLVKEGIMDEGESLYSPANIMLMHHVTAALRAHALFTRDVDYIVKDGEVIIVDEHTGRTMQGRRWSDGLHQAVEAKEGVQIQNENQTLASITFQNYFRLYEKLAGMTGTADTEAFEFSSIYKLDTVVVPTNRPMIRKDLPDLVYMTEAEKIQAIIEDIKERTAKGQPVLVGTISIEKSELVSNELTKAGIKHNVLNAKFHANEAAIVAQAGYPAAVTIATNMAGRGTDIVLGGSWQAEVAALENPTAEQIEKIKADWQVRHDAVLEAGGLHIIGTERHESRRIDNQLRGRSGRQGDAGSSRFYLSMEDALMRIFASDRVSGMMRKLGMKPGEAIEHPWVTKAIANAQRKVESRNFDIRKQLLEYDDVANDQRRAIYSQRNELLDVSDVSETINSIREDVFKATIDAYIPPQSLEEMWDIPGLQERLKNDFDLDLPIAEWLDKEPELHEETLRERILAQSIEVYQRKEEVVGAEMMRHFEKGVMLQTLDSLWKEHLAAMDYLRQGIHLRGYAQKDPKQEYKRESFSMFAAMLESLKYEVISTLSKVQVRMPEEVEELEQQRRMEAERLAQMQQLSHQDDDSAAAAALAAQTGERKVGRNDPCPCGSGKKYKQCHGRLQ

Consider `COCC(=O)NC1CC2(CCN(CCF)CC2)Oc2ccccc21` (stereo not given), for which the Percent Effect was -7.73% in test [1]; 1.3% in test [2]; -6.51% in test [3]; -0.183% in test [4]; -2.63% in [5]; 1.37% in test [6]. Besides, the Percent Effect in test [7] is 8.67%; in [8], 16.2%; in test [9] it was 6.84%; in test [10], 0%; in test [11] it was -2.5%; in [12] it was -22.9%.

On to `Cc1cccc(CN2CC[C@H]3[C@H]2CCN3Cc2cnn(C)c2)n1`, for which the Percent Effect in test [1] is -6.02%; in [2], 3.9%; in test [3], -3.89%; in [4], 2.88%; in test [5], 0.75%; in test [6], -0.457%. The Percent Effect was -2.15% in test [7]; 34% in test [8]; -8.6% in test [9]; -1.93% in [10]; -10% in [11]; 1.01% in test [12].

In the case of `COCCN1C[C@@H]2CN(Cc3cccc(C)n3)C[C@@H]2C1=O`, the Percent Effect in test [1] was -2.33%; in test [2] it was -1.3%; in test [3], 1.39%; in [4], 0.23%; in test [5] it was -24.2%; in test [6], 2.28%. For the same compound, the Percent Effect in test [7] is 16.1%; in [8] it was 1.2%; in [9], -2.04%; in test [10], 7.73%; in test [11], 12.5%; in test [12], -8.2%.

On to `CCCN1C(=O)CC2(CCCNC2)C1=O` (stereo not given), for which the Percent Effect was -4.19% in test [1]; 11.7% in [2]; 3.28% in [3]; -2.44% in test [4]; -1.13% in test [5]; -0.913% in [6]. In addition, the Percent Effect in test [7] was 3.86%; in [8] it was -15.1%; in test [9], 2.28%; in [10], 1.93%; in test [11], 7.5%; in test [12], -2.73%.

`c1cnc(N2CCC3(COCCN(CC4CC4)C3)C2)nc1` (stereo not given): the Percent Effect in test [1] was -1.87%; in [2], 3.9%; in test [3], 6.45%; in test [4], -2.75%; in test [5], -3.21%; in test [6], 0%. In addition, the Percent Effect was 14.2% in [7]; -5.95% in test [8]; 3.4% in [9]; 3.68% in [10]; 10.3% in [11]; -1.41% in test [12].
